Reference: the supplement of paper PMC4466140

target: SpBzz1-D2; assay: SPOT peptide array binding signal intensity (averaged, normalized) (arbitrary units (background-subtracted, floor 0; scale differs between SH3 domains)); higher = stronger binding of the SH3 domain to the peptide
In short: (§1)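 E. coli BL21(DE3) was used to express GST-fused SH3 domains from four yeast species, which were then purified on glutathione Sepharose. These were incubated at 10 μg/ml in TBS-based blocking buffer overnight at 4°C on cellulose membranes carrying synthetic 15-mer peptides, in which cysteines were replaced by serines. Binding signal is the replicate average of normalized, background-subtracted spot intensity, in arbitrary units that differ between domains.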

Binder	SPOT peptide array binding signal intensity
AAHKTKPSIPPKKVE	≤ 0

target: SpCyk3; assay: as above
In short: as §1

Binder	SPOT peptide array binding signal intensity
AAHKTKPSIPPKKVE	≤ 0

target: SpHof1; assay: as above
In short: as §1

Binder	SPOT peptide array binding signal intensity
AAHKTKPSIPPKKVE	0.25

target: SpHof1-2; assay: as above
In short: as §1

Binder	SPOT peptide array binding signal intensity
AAHKTKPSIPPKKVE	6

target: SpHof1-3; assay: as above
In short: as §1

Binder	SPOT peptide array binding signal intensity
AAHKTKPSIPPKKVE	3

target: SpHse1; assay: as above
In short: as §1

Binder	SPOT peptide array binding signal intensity
AAHKTKPSIPPKKVE	32.8

target: SpLsb1; assay: as above
In short: as §1

Binder	SPOT peptide array binding signal intensity
AAHKTKPSIPPKKVE	11.5

target: SpLsb4; assay: as above
In short: as §1

Binder	SPOT peptide array binding signal intensity
AAHKTKPSIPPKKVE	4

target: SpMyo1; assay: as above
In short: as §1

Binder	SPOT peptide array binding signal intensity
AAHKTKPSIPPKKVE	≤ 0

target: SpNbp2; assay: as above
In short: as §1

Binder	SPOT peptide array binding signal intensity
AAHKTKPSIPPKKVE	12.5

target: SpPex13; assay: as above
In short: as §1

Binder	SPOT peptide array binding signal intensity
AAHKTKPSIPPKKVE	1

target: SpRvs167; assay: as above
In short: as §1

Binder	SPOT peptide array binding signal intensity
AAHKTKPSIPPKKVE	9.5

target: SpSla1-D1-D2; assay: as above
In short: as §1

Binder	SPOT peptide array binding signal intensity
AAHKTKPSIPPKKVE	4

target: SpSla1-D3; assay: as above
In short: as §1

Binder	SPOT peptide array binding signal intensity
AAHKTKPSIPPKKVE	2.5
